# Screen size: about 69,000 compounds; about 8,600 (12%) showed an effect of 50% or more. The list comes from a sample in which strong results are over-represented; it also holds similar structures and randomly drawn compounds.
# System: Plasmodium berghei
# Assay: Screen against P. berghei liver stage (PbLuc), transformed with Luciferase, at 10uM
# Type: functional, HepG2
# Conditions: tested at 10 uM
row,Compound,INHIBITION [%]
1,CS(=O)(=O)NCc1cc(-c2cc(F)cc(F)c2)nc(N2CCOCC2)n1,-4.82
2,CN1CCC(c2nccnc2Nc2cnccn2)CC1,9.98
3,Cc1ncc(-c2ccnc(NC3CC3)n2)c(-c2cccnc2)n1,2.6
4,Cc1c(NC(=O)C(C)N(C)C)c(=O)n(-c2ccccc2)n1C (stereo unspecified),-45.8
5,O=C(C1COCCO1)N1CCN(CC(F)(F)F)c2ccccc21 (stereo unspecified),-8.22
6,CC(=O)N1C[C@H]2CC[C@@H](C1)N(S(=O)(=O)c1ccc(F)cc1Cl)C2,-10.2
7,O=S(=O)(c1ccccc1)N1C2CCC(O)(CC2)C1CN1CCOCC1 (stereo unspecified),23.7
8,CC(C)c1csc(C2CCCN(C(=O)c3ccc(=O)n(C)c3)C2)n1 (stereo unspecified),52.6
9,O=C(c1ccoc1)N1CC[C@@H](N2CCOCC2)[C@@H]1Cc1ccccc1,35.7
10,c1cnn(C2CN(Cc3nc(-c4ccsc4)no3)C2)c1,17
11,CC/N=c1\nc(NCC)nc2n1C(O)(Nc1cc(Cl)ccc1Cl)CS2 (stereo unspecified),56
12,Cc1n[nH]cc1CNC(=O)Nc1cccc(OCC(F)(F)F)c1,60.3
13,CC(C)OCc1ccccc1CNC(=O)C(C)S(=O)(=O)C(C)C (stereo unspecified),3.84
14,Cc1ccc(-c2cc(N)c(=O)n(CC(=O)NC3CCCC3)n2)s1,6.32
15,Cc1nn(C)c2nc(NC(C)c3nnn[nH]3)sc12 (stereo unspecified),1.24
16,O=C(c1cn(-c2cccc(Cl)c2F)nn1)N1CCCSCC1,-134
17,CS(=O)(=O)c1ccc(-c2cc(C3CC3)c(C#N)c(N)n2)cc1,-21.2
18,COCC(NC(=O)c1ccoc1C)c1cccc(C(F)(F)F)c1 (stereo unspecified),17.8
19,CC(C)n1nnnc1-c1ccc(NC(=O)CCC(F)(F)F)cc1F,40.3
20,CC(C)C(=O)N1CCCC2(CC(C(=O)NCc3cccnc3)=NO2)C1 (stereo unspecified),8.67
21,CC(C)Oc1ncccc1CNC(=O)N1CCC(n2cccc2)CC1,-69
22,Cc1ncsc1C(=O)NCCNC(=O)c1cccs1,10.2

row,Compound,INHIBITION [%]
1,CCCS(=O)(=O)NC1CCN(c2cccc(F)c2C#N)CC1,25.4
2,c1cnc(N2CCc3onc(CN4CCOCC4)c3C2)cn1,12.6
3,CN(c1ccc(Cl)c(C(=O)NCCCN2CCOCC2)c1)S(C)(=O)=O,63.3
4,CCc1c(C)nc(C)nc1N1CCC(NCCSc2nnnn2C)CC1,36.2
5,CC(C)Cc1cc(-c2cc(-c3ccc[nH]3)nc(N)c2C#N)n[nH]1,48.8
6,CN(C)[C@@H]1CN(C(=O)c2cc3ccc(F)cc3[nH]2)C[C@H]1O,18.15
7,Cc1nnc([C@H]2C[C@@H]3CCN(Cc4cc(C)on4)C[C@H]3O2)[nH]1,35.8
8,CCC(CC)(CNC(=O)OC(C)(C)C)NC(=O)C1CCCO1 (stereo unspecified),56.6
9,Cn1cc(C(=O)NCC(Cc2cccc(F)c2)N2CCCCC2=O)nn1 (stereo unspecified),6.83
10,Cc1cc(C(=O)N2CCc3nc4sc(C)cc4c(=O)n3CC2)on1,53.2
11,O=C(C1CC(=O)N(c2n[nH]c3cc(Br)ccc23)C1)N1CCCC1 (stereo unspecified),-19.4
12,C=C(C)CN1CCC(NC(=O)c2scnc2C)CC1,-6.44
13,Cc1ccccc1OCCC(=O)NC(C)c1nnc2n1CCCCC2 (stereo unspecified),28.8
14,CSCC(=O)N(C)Cc1ccccc1,47.4
15,CN(C(=O)CN1CCCc2cc(F)cc(F)c21)c1ccccc1,43.9
16,Cn1nnc2c1CCN(Cc1ccoc1)C2COCc1ccccc1 (stereo unspecified),-6.39
17,COc1cc(C(=O)NC(CC(=O)O)c2cccs2)cc(Cl)c1OC (stereo unspecified),18.6
18,O=C1COC2(CCN(Cc3ccco3)CC2)CN1,27.6
19,CC(Cn1cccn1)NC(=O)NCc1ccnc(OC2CCCC2)c1 (stereo unspecified),23.5
20,CC(C)c1nccn1-c1cncc(C2CCCN(C3CCCCC3)C2)n1 (stereo unspecified),44.1
21,Cn1nc(COCC2CC2)c2c1CN(CC1CC1)CC2,21.6
22,Cc1ccsc1C(=O)N1CCCn2c(nc(CN(C)C)cc2=O)C1,-10.3

row,Compound,INHIBITION [%]
1,O=c1[nH]c2c(c(=O)n1C1CCCCC1)CCC2NCCc1ccccc1 (stereo unspecified),37.9
2,O=C(CCCn1cncn1)N1CCC2(CC1)[C@H](O)C[C@@H]2OCCO,54.4
3,Cc1cccc(N2N=C(C(=O)NC(C)CCc3ccco3)CCC2=O)c1 (stereo unspecified),12.4
4,Cc1ccc(NC(=O)c2ccc(=O)n(CC(=O)NC3CCCC3)n2)cc1,16.2
5,C[C@@H]1CN(C(=O)c2cc(Cn3cnc4ccccc43)on2)C[C@H](C)O1,30.5
6,Cc1n[nH]cc1CNC(=O)[C@H]1CCCCN1C(=O)OC(C)(C)C,34.1
7,Cc1ccc(-c2nnc(SCC(=O)O)n2-c2ccccc2)cc1,5.11
8,O=C1CC(NS(=O)(=O)c2ccc(F)c(Cl)c2)CN1 (stereo unspecified),-6.67
9,CN(C)CCCNC(=O)c1ccc(Cl)cc1Cl,16
10,O=C(C1CCOCC1)N1C[C@H]2CCC[C@@]2(COc2ccccn2)C1,13.6
11,COc1ccc(CCCN(C)C(=O)c2cc(Cl)c[nH]2)cc1OC,16.6
12,Cc1noc(C)c1-c1n[nH]c2c1CN(S(=O)(=O)c1cccnc1)CC2,23.3
13,O=C(CN1CCN(CCO)CC1)NCc1ccc(Cl)s1,53.8
14,O=C(O)CC1COCCN1C(=O)C1(c2ccc(Cl)cc2)CCC1 (stereo unspecified),1.74
15,CS(=O)(=O)CC1(CNc2cc(C#N)c3cc(Cl)ccc3n2)CC1,6.23
16,Cc1csc(C2NC3(CCCC3)C(=O)N2CC2CC2)n1 (stereo unspecified),43.5
17,CN(Cc1ccccc1)CC(C)(C)NC(=O)c1cnccn1,64.5
18,CN(C)c1ccccc1CN1CCCC(N2CCCC2=O)C1 (stereo unspecified),51.7
19,CC(C)NC1CCCc2nc(-c3ccccc3)ncc21 (stereo unspecified),-36.3
20,CC(=O)NCc1ccc(C(=O)N2CCCCC2Cn2cccn2)o1 (stereo unspecified),61.7
21,Cc1cccc(OCC2CCCN(C(=O)Cn3ccccc3=O)C2)c1 (stereo unspecified),13.6
22,CCCSc1ncc(-c2nccn2CCC(N)=O)cn1,53.3

row,Compound,INHIBITION [%]
1,O=C(Nc1ccnc(OC2CCOC2)c1)c1ccccc1Cl (stereo unspecified),65.3
2,Cn1cc(NC(=O)N2CCCC2c2ccccn2)ccc1=O (stereo unspecified),-80.7
3,Cc1nn(C)c(N(C)C)c1CNCc1ccc(OCC(N)=O)cc1,3.45
4,O=C(c1[nH]nc(C2CC2)c1Cl)N1CCN(S(=O)(=O)c2ccccc2)CC1,77.6
5,O=C(NCCN1CCOCC1)c1ccc(-c2ccc(F)cc2)nc1O,61.2
6,CN1CCOC(CN(C(=O)CCc2cnn(C)c2)c2nccs2)C1 (stereo unspecified),62.6
7,CN1CCC/C1=N\S(=O)(=O)c1ccc(NC(=O)c2ccc(F)cc2)cc1,41.4
8,CN(C1CCc2ccccc2C1)S(C)(=O)=O (stereo unspecified),53.5
9,COCCN1CCc2c(c(COc3cccnc3)nn2C)C1,-4.08
10,Cc1c(CN2CCCC2(C)C(=O)NC2CCCC2)cnn1C (stereo unspecified),1.62
11,Cc1cc(N2CCCC2c2nnc3n2CCCCC3)nc(C)n1 (stereo unspecified),23.6
12,CC(C)(C)C(=O)N1CCC2(COCc3cnc(N4CCOCC4)nc32)C1 (stereo unspecified),-18.2
13,COCCN1CCN(CC(=O)N(C)Cc2ccsc2)CC1,65.7
14,COc1ccccc1OC1CCN(C(=O)c2cnc(C)s2)CC1,12.7
15,Cc1cc(-c2cnc(C3CC3)nc2CN(C)C(=O)c2ccccn2)on1,-25
16,CC(=O)N1CCc2nc(C3CCN(c4ncccn4)C3)ncc2C1 (stereo unspecified),-0.902
17,CC(=O)N1CCC1c1cc(N2CC(O)C2)nc(C)n1 (stereo unspecified),3.8
18,Cc1nc2c(c(NCc3nc4ccccc4s3)n1)CCNCC2,75.8
19,CCN(Cc1cccc(C)c1)Cc1nc2c(cnn2C)c(=O)[nH]1,49.1
20,C=c1ccoc1=C1NN=C(CNCCn2cc(C)cn2)O1,-25.9
21,CN(C)c1cc(C2CCCN(C(=O)c3ccc(=O)[nH]n3)C2)ccn1 (stereo unspecified),34.1
22,CC(NCC(=O)Nc1ccc(N2CCCCCC2)cc1)c1cccs1 (stereo unspecified),64.9

row,Compound,INHIBITION [%]
1,Cc1ccc(CN2CCc3ncnc(C4CC4)c3CC2)s1,34.8
2,CN(C)CCNc1ccc(-c2nc(-c3ccccc3F)no2)cn1,80.7
3,CC1CCCN1Cc1cccc(C(=O)Nc2ccc3[nH]c(=O)oc3c2)c1 (stereo unspecified),74.7
4,Cc1cc2c(=O)n3c(nc2s1)CCN(C(=O)c1ccn(C)n1)CC3,0.301
5,Cc1c(C(=O)NCCCS(C)(=O)=O)cccc1-c1ccccn1,-12.1
6,COc1cc(CNC(=O)Nc2nncs2)ccc1O,-73.6
7,CC(C)CN1C(=O)C[C@@H]2[C@@H]1CCN2Cc1cccc(C#N)c1,63.7
8,c1ccc(CN2CCc3c(CNc4nccs4)n[nH]c3C2)nc1,34.4
9,CS(=O)(=O)CCn1ccc(NC(=O)c2c(F)cccc2F)n1,46.1
10,Cc1cncc(C(=O)N2CCN(c3cnn(C)c(=O)c3)CC2)c1,-5.52
11,Cc1nc(C)n(CC2CCCN(c3ncnc4c3CCC4)C2)n1 (stereo unspecified),80.8
12,Cc1cc(C2CCCN2C(=O)NCc2cccnc2OC(C)C)on1 (stereo unspecified),29
13,CCC(O)CN(CC(=O)Nc1cc(C)no1)c1ccccc1 (stereo unspecified),16.8
14,Cc1csc(N2CCCN(C(=O)c3ccoc3C)CC2)n1,15.3
15,Cc1ncsc1C(=O)Nc1ccccn1,25.2
16,Cc1ncc2c(c1CNC(=O)C1(C)CCCCO1)CCNC2 (stereo unspecified),36.9
17,O=C([C@@H]1CCO[C@@H]2CCN(Cc3ccc(F)cc3)C[C@H]21)N1CCCCO1,30.3
18,CCOCC1CN(C(=O)c2ccnnc2)Cc2cnn(C)c21 (stereo unspecified),-2.35
